# This is a sample that favours compounds with a hit; in the whole collection about 5.7% have one here.
# IL1B secr inh = inhibitors of inflammasome signaling (IL-1 beta secretion); 4.7% of 360,000 active; activity change, % at 57.5 µM; THP-1 LPS/ATP IL-1B secretion, AlphaLISA, 16 h; active compounds read low; AID 743279; in the data active = activity change below about -50%; inconclusive = mostly about -30% to -49%; also: % is scaled to controls: 0 for no effect and ±100 for the full control effect
#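 THP-1 cells pretreated 1 hr with compounds (up to 57.5 uM final), then stimulated with LPS (250 ng/mL final) plus ATP (1.25 mM final); secreted IL-1B measured by AlphaLISA after 16 hr, decreased signal indicating inhibition.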
# ATXN viability = reduces viability in counter-screen for ATXN expression inhibitors. S2 cells (HEK-293 line with an ATXN2-luciferase reporter) viability, CellTiter-Fluor protease fluorescence, 24 h. Potency, µM (highest dose often 56.7 µM), most hits filed as cytotoxic. 0.49% of 400,000 active; also: potency is read from the fitted curve at half-maximal effect; nearly all actives have a fitted effect of over 40% in size
# ATXN2 expr inh = ATXN2 expression inhibition. HEK-293 ATXN2-luciferase reporter, luminescence, 24 h. Potency, µM (titrated, usually from 57 µM), for the others: at the top dose activity change, negative = inhibition, actives largely listed as inhibitors. 0.72% of 360,000 active; also: potency is read from the fitted curve at half-maximal effect; % is scaled to controls: 0 for no effect and ±100 for the full control effect; nearly all actives have a fitted effect of over 55% in size
#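 qHTS (up to 57 uM final) was run with 24 h compound exposure of reporter cells at 37 °C. Each well was multiplexed: SteadyGlo luminescence measured ATXN2-luciferase expression after a fluorogenic Gly-Phe-AFC viability readout (25 uM final).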
# HepG2 tox = kills HepG2 cells in TGF-b inhibitor counter-screen; HepG2 CAGA-GFP viability, ATP luminescence, 18 h; Potency, µM (highest dose often 46.1 µM), for the others: top-dose activity change, negative = cytotoxicity, actives largely listed as cytotoxic; 0.76% of 410,000 active; AID 588856; also: potency is read from the fitted curve at half-maximal effect
#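 CellTiter-Glo luminescence gave cytotoxicity after 18 hours at 37 degrees C. The cells were HepG2 CAGA-GFP in 1% FBS DMEM, stimulated with 500 pg/mL TGF-beta after compound addition. %Activity was normalised to no-cell wells (complete cell-killing) and DMSO (no toxicity), and curves were fitted and classified.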
# TGFb SMAD3 inh = inhibitors of TGF-b signaling; HepG2 CAGA-GFP TGF-b/SMAD3 reporter, GFP fluorescence, 18 h; TGF-beta stimulated, 500 pg/mL final; Potency, µM (series often up to 46.1 µM), inactives show top-dose activity, negative = inhibition, actives largely listed as inhibitors; 1.2% of 410,000 active; AID 588855; also: potency is read from the fitted curve at half-maximal effect; % is scaled to controls: 0 for no effect and ±100 for the full control effect; nearly all actives have a fitted effect of over 65% in size
#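 Inhibition was scored as loss of TGF-beta-induced (500 pg/mL final, 18 hours, 37 degrees C) GFP in HEPG2 cells carrying a CAGA-GFP reporter, in DMEM with 1% FBS. Well GFP was summed per cell; Activity was normalised to unstimulated and stimulated DMSO wells, then concentration-response fitting.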
# Active calls of the source: *; i = inactive; ? = inconclusive; . = no result given; [ ] = remark or other dose. Unless noted, calls follow the shape of the dose curve; as a rule, active = well fitted curve in the direction sought with a large enough effect; inconclusive = small, poorly fitted or top-dose-only effect, or another doubt; inactive = no such curve, though single readings can be large; an effect the other way counts as inactive or inconclusive.
SMILES,IL1B secr inh,ATXN viability,ATXN2 expr inh,HepG2 tox,TGFb SMAD3 inh
Cc1cc2c(cc1C)N[C@]1(C[C@H]3CCCC(=O)N4CC[C@@H](C1)[C@@H]34)C(=NCc1ccccc1)N2,.,.,.,-15%,-21%
COc1ccc(CC(N)c2csc(NC(=O)NCCc3ccccc3)n2)cc1 (stereo unspecified),?,?,?,-75%,?
CCn1c(=O)c2cc(C(=O)N(C)c3cc(C)ccc3OC)sc2c2ccccc21,-84*,?,.,-25%,?
C/C(Cl)=C\Cn1c(NCCc2ccccc2)nc2c1c(=O)n(C)c(=O)n2C,-52*,i,?,-21%,-13%
CC(=O)Nc1c(C)nn(-c2ccccc2)c1N1CCC(C(=O)NCc2ccc(F)cc2)CC1,.,.,.,4%,2%
COc1ccccc1-c1nnc(C2CCN(C(=O)c3ccc(C)cc3)CC2)o1,.,?,11%,-23%,?
CC(C)Oc1cccc(C(=O)C2CCCN(Cc3cccn3-c3ccccn3)C2)c1 (stereo unspecified),-92*,?,-20%[11.3 µM],-29%,?
Cc1ccc(S(=O)(=O)c2nc(S(C)(=O)=O)sc2N2CCCCC2C)cc1 (stereo unspecified),-83*,?,?,-6%,-5%
O=C(/C=C/c1ccc2c(c1)OCO2)c1ccc(O)cc1O,-95*,i,51%,-20%,?
COc1ccc(CS(=O)(=O)/C(Cl)=C(/Cl)C(=O)Nc2ccc(OC)nc2)cc1,-120*,?,13µM*,-107%,?
O=C(N/N=C/c1ccccn1)c1cc(C2CC2)nc2ccccc12,-102*,i,-26%,-1%,-3%
CC(=O)Nc1ccc(CNc2nc(NC(C)C)nc3cc(-c4ccccc4)sc23)cc1,-114*,?,22µM*,-113%,?
COc1cc(C(=O)NC2CCN(C)CC2)ccc1Nc1ncc2c(n1)N(Cc1ccccc1)CCC(=O)N2C,55,?,27%,-52%,44%
O=C(C1CC1)N1CCN(Cc2ccccc2)CC1,24,i,-10%,0%,-14%
Oc1cccc(Nc2nc(-c3ccccc3)nc3ccccc23)c1,-91*,?,?,-21%,?
CC(=O)c1c(C(C)=O)c(C)n(Cc2ccccc2)c1C,10,i,-18%,-4%,-11%
Nc1nc(-c2ccc3ccccc3c2)cs1,-67*,i,94%,-38%,-5%
CC(=O)Nc1ccc2sn(-c3ccccc3)c(=O)c2c1,-102*,?,-27%,-57%,?
c1ccc(CNc2nc(N3CCN(Cc4ccccc4)CC3)nc3ccccc23)cc1,.,i,?,28µM*,?
c1ccc(-c2noc(-c3cccnc3)n2)nc1,1,?,-29%,-50%,3%
CCCCCCCCCn1c2c(c(=N)c3c1CCC3)CCCC2,-99*,?,?,-98%,6.3µM*
CCCCn1cnc2c(SCc3ccccc3)nc(N)nc21,-50*,i,47%,5%,4%
O=C(NCc1ccco1)Nc1ccc2nsnc2c1,-75*,i,3%,-12%,?
CCc1ccc(C(=O)CSC2=C(C#N)C(c3ccco3)C(C(C)=O)=C(C)N2)cc1 (stereo unspecified),.,.,.,-44%,-3%
OCCN1CCN(Cc2ccc3c(c2)CN(Cc2ccc4ccccc4c2)CCO3)CC1,.,i,.,.,.
SMILES,IL1B secr inh,ATXN viability,ATXN2 expr inh,HepG2 tox,TGFb SMAD3 inh
C=CCn1c(C)cc(C(=O)Cn2ncc(Cl)c(Cl)c2=O)c1C,-102*,35µM*,?,-35%,-1%
Cc1ccc(C(=O)NC(C#N)=C(Cl)Cl)cc1,-103*,?,-30%[11.3 µM],-106%,?
Cc1c2ccccc2nc2c(F)c(NC(C)C)c(F)c(F)c12,-53*,.,25%,-26%,27%
CCOc1ccccc1CNC(=O)C1CCCN(c2ncnc3c2nc2n3CCCCC2)C1 (stereo unspecified),-53*,i,-3%,-12%,-1%
CC(=O)NCc1ccc(C(=O)CCl)s1,-17,.,?,11µM*,?
CC(=O)c1c(C)[nH]c(C(=O)OCC(=O)Nc2ccc(Cl)c(S(=O)(=O)N(C)C)c2)c1C,-29,13µM*,.,1%,?
Cc1ncc2c(c1CNS(=O)(=O)N(C)C)CCN(C(=O)/C=C/c1ccccc1F)C2,.,i,.,.,.
C/C(=N\NC(=S)NC(C)C)c1ccc(Cl)c([N+](=O)[O-])c1,-92*,i,.,-32%,?
CCc1ccc(CNC(=O)c2ccc(-n3c(C)cc4c3CCC(C)C4)cc2)cc1 (stereo unspecified),.,?,-9%,-31%,1%
CNc1nc(-c2ccc3c(N)n[nH]c3c2)cc(N2C[C@@H](C(=O)NC3CCCCC3)CC[C@@H]2C)n1,.,.,-9%,.,.
COc1ccc(Nc2oc(-c3ccco3)nc2S(=O)(=O)c2ccc(F)cc2)cc1,-57*,i,.,-3%,-2%
COc1ccccc1NC(=O)Cn1cc(C(=O)c2ccncc2)c(=O)c2cc(C)ccc21,.,.,.,-7%,-1%
Cc1ccc(C)c(NC(=O)CSc2cn(CC(=O)N3CCCCC3)c3ccccc23)c1,.,.,.,-9%,0%
COc1cccc(NC(=O)c2ccc(NCCCN3CC(C)CC(C)C3)c([N+](=O)[O-])c2)c1 (stereo unspecified),-7,i,-38%,-12%,-19%
C=C(CN(C)C)C(=O)c1cc(C)ccc1C,-101*,11µM*,11µM*,-107%,2.5µM*
O=C(Nc1cccs1)Nc1ccc(Br)cc1F,.,i,-11%,-36%,11µM*
COc1cc(C(=O)Nc2ccc(-c3cc(C(F)(F)F)nn3-c3ccccc3)cc2)cc(OC)c1OC,.,i,-26%,-28%,-24%
CCOc1ccc(NC(=O)NC(C)c2c(-n3cccc3)sc3c2CCN(CC)C3)cc1 (stereo unspecified),.,.,.,-14%,?
Oc1ccc(CNc2ccccc2)c2cccnc12,9,i,-35%,-52%,?
COc1ccc(C(=O)NCCn2cc(SCc3cccc(F)c3)c3ccccc32)cc1OC,.,?,18µM*,-22%,?

# High-throughput results (PubChem)
